Rows were chosen to be rich in hits. Some 19% of all compounds tested hit in one or more screens of this group.
TGFb SMAD3 inh – qHTS for Inhibitors of TGF-b; HepG2 CAGA-GFP TGF-b/SMAD3 reporter, GFP fluorescence, 18 h; TGF-beta stimulated, 500 pg/mL final; Potency, µM (highest dose often 46.1 µM), actives largely listed as inhibitors; actives 1.2% (n = 410,000); also: nearly all actives have a fitted effect of over 65% in size
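Read-out: total well GFP (ex488/em500-530) summed from mean per-cell fluorescence. Cells: HEPG2 CAGA-GFP, 1% FBS DMEM, 18 h at 37 degrees C with 500 pg/mL final TGF-beta. Unstimulated wells served as the full-inhibition control; stimulated DMSO wells = 0%.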
HepG2 tox – qHTS for Inhibitors of TGF-b: Cytotox Counterscreen | HepG2 CAGA-GFP viability, ATP luminescence, 18 h | Potency, µM (doses to about 46.1 µM), actives largely listed as cytotoxic | actives 0.76% (n = 410,000)
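HepG2 CAGA-GFP cells (1000/well, DMEM with 1% FBS) received compound, then TGF-beta at 500 pg/mL final, and were incubated 18 hours at 37 degrees C. Viability was read by CellTiter-Glo luminescence. Media-only wells were set as complete cell-killing and DMSO as no toxicity.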
DT40 TDP1 CPT – qHTS for Inhibitors of human tyrosyl-DNA phosphodiesterase 1 (TDP1): qHTS in cells in presence of CPT; chicken DT40 Tdp1-/-;hTDP1 cells + 20 nM CPT, ATP luminescence, 48 h; Potency, µM (titrated, usually from 46.2 µM), most hits filed as inhibitors; actives 12% (n = 420,000); also: nearly all actives have a fitted effect of over 55% in size
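Chicken DT40 Tdp1-/- cells stably complemented with human TDP1 were seeded at 400 cells/well in medium containing 20 nM camptothecin, exposed to pin-transferred compounds, and grown at 37 °C for at least 48 hr. Viability was read as ATP luminescence.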
TDP1 inh – qHTS Assay for Inhibitors of Tyrosyl-DNA Phosphodiesterase (TDP1) | Tyrosyl-DNA phosphodiesterase 1 (Homo sapiens), Q9NUW8 | recombinant TDP1, AlphaScreen DNA substrate cleavage | Potency, µM (top dose mostly 130 µM), usual class: inhibitors | actives 0.28% (n = 350,000) | AID 485290, 2010; also: nearly all actives have a fitted effect of over 40% in size
Target sequence (Q9NUW8 whole entry, looked up): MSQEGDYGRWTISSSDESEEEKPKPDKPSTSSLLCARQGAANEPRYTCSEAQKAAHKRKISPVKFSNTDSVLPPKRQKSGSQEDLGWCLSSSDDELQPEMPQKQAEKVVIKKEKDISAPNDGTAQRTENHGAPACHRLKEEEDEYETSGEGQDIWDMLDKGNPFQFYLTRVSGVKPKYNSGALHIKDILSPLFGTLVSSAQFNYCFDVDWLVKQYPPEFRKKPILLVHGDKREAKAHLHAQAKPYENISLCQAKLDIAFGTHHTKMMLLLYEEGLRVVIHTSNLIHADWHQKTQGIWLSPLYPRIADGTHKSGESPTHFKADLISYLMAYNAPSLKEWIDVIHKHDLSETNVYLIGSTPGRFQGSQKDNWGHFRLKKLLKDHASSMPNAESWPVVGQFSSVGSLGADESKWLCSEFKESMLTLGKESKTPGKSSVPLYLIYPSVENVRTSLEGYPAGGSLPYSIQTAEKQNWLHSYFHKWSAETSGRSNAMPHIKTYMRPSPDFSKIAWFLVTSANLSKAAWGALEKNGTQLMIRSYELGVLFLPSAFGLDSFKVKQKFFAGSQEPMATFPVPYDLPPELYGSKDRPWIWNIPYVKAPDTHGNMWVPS
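Compounds were preincubated with Tdp1 (1 nM final) for 15 min at room temperature before substrate (15 nM final) started a 5 min reaction; beads (10 ug/ml final) were then added for 10 min before AlphaScreen detection.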
TDP1 cell noCPT – qHTS for Inhibitors of human tyrosyl-DNA phosphodiesterase 1 (TDP1): qHTS in cells in absence of CPT; DT40 Tdp1-/- hTDP1 cells, no CPT, ATP luminescence, 48 h; Potency, µM (top dose mostly 46.2 µM), usual class: inhibitors; actives 15% (n = 420,000); AID 686978, 2013; also: nearly all actives have a fitted effect of over 55% in size
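A cellular qHTS used chicken DT40 cells lacking endogenous Tdp1 but carrying stably transfected human TDP1. Compounds were applied without camptothecin, and cell growth kinetics were judged by ATP-dependent luminescence after ≥48 hr.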
IL1B secr inh – qHTS for Inhibitors of Inflammasome Signaling: IL-1-beta AlphaLISA Primary Screen. THP-1 LPS/ATP IL-1B secretion, AlphaLISA, 16 h; hits give low values. activity change, % at 57.5 µM. actives 4.7% (n = 360,000); in the data active = activity change below about -50%; inconclusive = mostly about -30% to -49%
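THP-1 cells pretreated 1 hr with compounds (up to 57.5 uM final), then stimulated with LPS (250 ng/mL final) plus ATP (1.25 mM final); secreted IL-1B measured by AlphaLISA after 16 hr, decreased signal indicating inhibition.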
Hits are given with their value; – = inactive; ? = inconclusive; · = no result given. Unless noted, calls follow the shape of the dose curve; as a rule, active = well fitted curve in the direction sought with a large enough effect; inconclusive = small, poorly fitted or top-dose-only effect, or another doubt; inactive = no such curve, though single readings can be large; an effect the other way counts as inactive or inconclusive.

SMILES | TGFb SMAD3 inh | HepG2 tox | DT40 TDP1 CPT | TDP1 inh | TDP1 cell noCPT | IL1B secr inh
COC(=O)c1ccccc1NC(=O)C1CCN(c2ncnc3c2nc2n3CCCCC2)CC1 | – | – | 21µM | – | 16µM | –
CCOC(=O)c1ccc(NC(=O)CC2Nc3cccc4cccc(c34)NC2=O)cc1 (centres undefined) | ? | – | 2.6µM | – | 2.6µM | ·
CC(C)c1ccc(O)c(NC(=S)NC(=O)c2cccnc2)c1 | – | – | 4.61µM | · | 18.4µM | –
O=C(NNC(=O)c1cccc(Br)c1)Nc1ccc(Cl)cc1 | – | – | 23µM | – | ? | –
OCCC1CN(Cc2nc(-c3ccccc3)cs2)CCN1CCc1ccccc1 (centres undefined) | ? | – | ? | · | 21µM | –
COCCn1c(SCC(=O)Nc2ccc(OC)c(S(N)(=O)=O)c2)nc2ccccc21 | – | – | 16.4µM | – | ? | –
O=C(/C=C/c1ccc(Cl)cc1)N1CCC(c2nc3ccccc3o2)CC1 | ? | – | ? | – | ? | ·
Cc1ccc(NC(=O)c2nnn(Cc3cccc(C(F)(F)F)c3)c2N)c(C)c1 | – | – | ? | – | ? | ·
OCC[C@@H]1C[C@@H](O)[C@H](O)[C@]2(Cc3ccccc3CCO2)O1 | – | – | – | · | – | –
Oc1c(CN2CCc3ccccc3C2)cc(Cl)c2cccnc12 | 5.62µM | – | 5.8µM | – | 5.8µM | –
CC(=O)c1cccc(S(=O)(=O)N2CCN(c3nc(-c4cccs4)nc4ccccc34)CC2)c1 | – | – | ? | · | ? | ·
COc1ccc(-c2noc(-c3ccc(NCc4ccc(C)cc4)c([N+](=O)[O-])c3)n2)cc1OC | – | – | – | – | – | ·
CCC1CN(Cc2cn[nH]c2-c2ccc(F)cc2)Cc2cc(OC)ccc2O1 (centres undefined) | · | · | ? | · | 21µM | ·
O=C(Nc1ccc(Cl)cc1)c1csc([C@@H]2C[C@H](O)[C@@H](CO)O2)n1 | – | – | ? | · | – | –
O=C1C2ON(c3ccccc3)C(c3cccnc3)C2C(=O)N1c1ccccc1 (centres undefined) | – | – | – | – | – | –
COc1cc(/C=N/n2c(-c3ccc4c(c3)NC(=O)CO4)csc2=Nc2cccc(C)c2)ccc1O | ? | – | 13µM | – | ? | ?
Cc1ccc2cccc(NC(=O)COc3ccccc3[N+](=O)[O-])c2n1 | – | – | – | – | – | ·
O=C(COc1ccc2c(c1)OCO2)NC12CC3CC(CC(C3)C1)C2 | – | – | ? | – | ? | –
CN(C)C(=O)Nc1ccccc1CC[N+](=O)[O-] | – | – | – | – | – | -64.8
O=C(Cn1c2[n+](c3ccc(C(F)(F)F)cc31)CCCCC2)Nc1ccccc1 | – | – | ? | – | – | –
COc1ccccc1NC(=O)c1oc2ccc(C)cc2c1C | – | – | ? | – | ? | –
COc1ccc(-c2nc3scc(CCNC(=O)c4cccc(Br)c4)n3n2)cc1 | ? | – | ? | – | 26µM | ·
O=C(O)c1ccc(/C=C/C(=O)c2ccc3c(c2)OCCCO3)cc1 | ? | – | ? | · | 23µM | -103
Oc1ccc(/C(Cc2ccccn2)=N\Nc2ccccc2)c(O)c1 | ? | – | ? | – | ? | -179.7

From PubChem BioAssay
